Laboratory results from PubChem BioAssay (NCATS).
Records with an inconclusive call do not appear. The source made the active and inactive calls. Calls follow the shape of the dose curve; as a rule, active = well fitted curve in the direction sought with a large enough effect; inconclusive = small, poorly fitted or top-dose-only effect, or another doubt; inactive = no such curve, though single readings can be large; an effect the other way counts as inactive or inconclusive.

How the values were obtained:
[1] = qHTS of pediatric cancer cell lines to identify multiple opportunities for drug repurposing: Primary screen for TC32 cells (AID 1347089); also: nearly all actives have a fitted effect of over 60% in size; as to activity change, negative = cytotoxic: % is scaled to controls: 0 for no effect and ±100 for the full control effect
Summary of the method: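 TC32 cells, 500-1,000/well in growth medium, compound-treated 48 h at 37 °C; viability from CellTiter-Glo luminescence. Primary screen: MIPE 11-point (0.78 nM–46 µM final), NPC 8-point (0.59 nM–46 µM final); confirmatory at 11-point dilutions.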

[2] = qHTS of pediatric cancer cell lines to identify multiple opportunities for drug repurposing: Primary screen for DAOY cells (AID 1347090); also: nearly all actives have a fitted effect of over 55% in size;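 as to activity change, negative = cytotoxic: series mostly up to about 46 µM; plate controls were DMSO for no effect and bortezomib for full effect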
Summary of the method: (§1)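 Eight- or eleven-point concentration series, 48 h treatment at 37 degrees C in growth media; readout CellTiter-Glo luminescence. Potency and efficacy were taken from the concentration-response curves.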

[3] = qHTS of pediatric cancer cell lines to identify multiple opportunities for drug repurposing: Primary screen for SJ-GBM2 cells (AID 1347091);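 as to activity change, negative = cytotoxic: plate controls were DMSO neutral control for no effect and bortezomib for full effect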
Summary of the method: as §1

[4] = qHTS of pediatric cancer cell lines to identify multiple opportunities for drug repurposing: Primary screen for A673 cells (AID 1347092); also: nearly all actives have a fitted effect of over 45% in size; as to activity change, negative = cytotoxic: % is scaled to controls: 0 for no effect and ±100 for the full control effect
Summary of the method: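 A673 cells (500-1,000 cells/well) were treated 48 hours at 37 degrees C with compounds at 11-point (0.78 nM to 46 µM) or 8-point (0.59 nM to 46 µM) dilutions. Viability read by CellTiter-Glo luminescence; concentration-response curves fitted.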

[5] = qHTS of pediatric cancer cell lines to identify multiple opportunities for drug repurposing: Primary screen for SK-N-MC cells (AID 1347093);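 as to activity change, negative = cytotoxic: series mostly up to about 46 µM; plate controls were DMSO neutral control for no effect and bortezomib for full effect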
Summary of the method: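 Metabolically active cells were quantified by ATP-dependent luminescence (CellTiter-Glo, 15 min at room temperature) following 48 h treatment. Cells had been plated at 500-1,000 per well and settled for 5 h beforehand.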

[6] = qHTS of pediatric cancer cell lines to identify multiple opportunities for drug repurposing: Primary screen for BT-37 cells (AID 1347094);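 as to activity change, negative = cytotoxic: series mostly up to about 57 µM; plate controls were DMSO for no effect and bortezomib for full effect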
Summary of the method: (§2)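 Phenotypic viability qHTS, 48 h compound exposure, CellTiter-Glo luminescence read-out; multi-concentration dosing so that potency and efficacy derive directly from the primary screen's curves.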

[7] = qHTS of pediatric cancer cell lines to identify multiple opportunities for drug repurposing: Primary screen for NB-EBc1 cells (AID 1347095);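 as to activity change, negative = cytotoxic: plate controls were DMSO neutral control for no effect and bortezomib for full effect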
Summary of the method: as §2

[8] = qHTS of pediatric cancer cell lines to identify multiple opportunities for drug repurposing: Primary screen for Saos-2 cells (AID 1347097); also: nearly all actives have a fitted effect of over 40% in size; as to activity change, negative = cytotoxic: % is scaled to controls: 0 for no effect and ±100 for the full control effect
Summary of the method: as §2

[9] = qHTS of pediatric cancer cell lines to identify multiple opportunities for drug repurposing: Primary screen for LAN-5 cells (AID 1347100);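 as to activity change, negative = cytotoxic: plate controls were DMSO neutral control for no effect and bortezomib positive control for full effect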
Summary of the method: (§3)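 Cells (500-1,000/well) in growth media were settled 5 h at 37 degrees C, then given compounds for 48 h. Viability was read as CellTiter-Glo luminescence. Primary runs used MIPE at 11 points (0.78 nM-46 µM) and NPC at 8 points (0.59 nM-46 µM); follow-ups used 11 points.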

[10] = qHTS of pediatric cancer cell lines to identify multiple opportunities for drug repurposing: Primary screen for BT-12 cells (AID 1347101); also: nearly all actives have a fitted effect of over 25% in size;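 as to activity change, negative = cytotoxic: plate controls were DMSO for no effect and bortezomib positive control for full effect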
Summary of the method: (§4)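 Cells (500-1,000/well) rested 5 h, then received compounds for 48 h; metabolically active cells were measured by CellTiter-Glo luminescence. Final concentrations spanned up to 46 µM (MIPE, 11-point) or 0.59 nM-46 µM (NPC, 8-point) in primary screens, 11-point in follow-ups.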

[11] = qHTS of pediatric cancer cell lines to identify multiple opportunities for drug repurposing: Primary screen for Rh18 cells (AID 1347102); also: nearly all actives have a fitted effect of over 65% in size; as to activity change, negative = cytotoxic: % is scaled to controls: 0 for no effect and ±100 for the full control effect
Summary of the method: as §3

[12] = qHTS of pediatric cancer cell lines to identify multiple opportunities for drug repurposing: Primary screen for OHS-50 cells (AID 1347103); also: nearly all actives have a fitted effect of over 40% in size;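 as to activity change, negative = cytotoxic: plate controls were DMSO neutral control for no effect and bortezomib positive control for full effect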
Summary of the method: as §4

[13] = qHTS of pediatric cancer cell lines to identify multiple opportunities for drug repurposing: Primary screen for U-2 OS cells (AID 1347096); also: nearly all actives have a fitted effect of over 50% in size;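 as to activity change, negative = cytotoxic: plate controls were DMSO wells for no effect and bortezomib positive control wells for full effect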
Summary of the method: as §3

[14] = qHTS of pediatric cancer cell lines to identify multiple opportunities for drug repurposing: Primary screen for SK-N-SH cells (AID 1347098); also: nearly all actives have a fitted effect of over 65% in size
Summary of the method: as §4

[15] = qHTS of pediatric cancer cell lines to identify multiple opportunities for drug repurposing: Primary screen for RD cells (AID 1347104); also: nearly all actives have a fitted effect of over 55% in size;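 as to activity change, negative = cytotoxic: plate controls were DMSO for no effect and bortezomib for full effect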
Summary of the method: as §2

[16] = qHTS of pediatric cancer cell lines to identify multiple opportunities for drug repurposing: Primary screen for MG 63 (6-TG R) cells (AID 1347105); also: nearly all actives have a fitted effect of over 50% in size
Summary of the method: as §2

[17] = qHTS of pediatric cancer cell lines to identify multiple opportunities for drug repurposing: Primary screen for NB1643 cells (AID 1347099); also: nearly all actives have a fitted effect of over 50% in size
Summary of the method: as §2
Potency is read from the fitted curve at half-maximal effect.

COC(=O)Nc1nc2ccc(C(=O)C3CC3)cc2[nH]1
inactive: Potency [11]
active: Potency [1] 1330 nM | Potency [2] 1060 nM | Potency [3] 841 nM | Potency [4] 1060 nM | Potency [5] 1060 nM | Potency [6] 2190 nM | Potency [7] 596 nM | Potency [8] 841 nM | Potency [9] 841 nM | Potency [10] 2190 nM | Potency [12] 1100 nM

CO[C@@]1(NC(=O)Cc2cccs2)C(=O)N2C(C(=O)O)=C(COC(N)=O)CS[C@@H]21
inactive: Potency [1] | Potency [2] | Potency [3] | Potency [4] | Potency [5] | Potency [6] | Potency [7] | Potency [13] | Potency [8] | Potency [14] | Potency [9] | Potency [10] | Potency [11] | Potency [12] | Potency [15] | Potency [16]

NCCO
inactive: Potency [1] | Potency [2] | Potency [3] | Potency [4] | Potency [5] | Potency [6] | Potency [7] | Potency [13] | Potency [9] | Potency [10] | Potency [11] | Potency [12] | Potency [15] | Potency [16]

O=C(O)Cc1ccc2c(c1)C(=O)c1ccccc1CO2
inactive: Potency [1] | Potency [2] | Potency [3] | Potency [4] | Potency [5] | Potency [6] | Potency [7] | Potency [13] | Potency [8] | Potency [14] | Potency [9] | Potency [10] | Potency [11] | Potency [12] | Potency [15] | Potency [16]

COC(=O)c1nc(Cl)c(Cl)nc1N
active: Potency [1] 3330 nM | Potency [2] 1330 nM | Potency [3] 5310 nM | Potency [4] 2110 nM | Potency [5] 668 nM | Potency [6] 13800 nM | Potency [7] 1330 nM | Potency [13] 13300 nM | Potency [8] 2370 nM | Potency [14] 3440 nM | Potency [9] 3350 nM | Potency [10] 2190 nM | Potency [11] 23700 nM | Potency [12] 872 nM | Potency [15] 5960 nM | Potency [16] 8410 nM

COc1cccc2c1C(=O)c1c(O)c3c(c(O)c1C2=O)C[C@@](O)(C(=O)CO)C[C@@H]3O[C@H]1C[C@H](N)[C@H](O[C@@H]2CCCCO2)[C@H](C)O1
active: Potency [1] 470 nM | Potency [2] 1680 nM | Potency [3] 1330 nM | Potency [4] 1060 nM | Potency [5] 211 nM | Potency [6] 246 nM | Potency [7] 75 nM | Potency [8] 2660 nM | Potency [14] 97 nM | Potency [17] 596 nM | Potency [9] 266 nM | Potency [10] 1550 nM | Potency [11] 15000 nM | Potency [12] 777 nM | Potency [15] 8410 nM | Potency [16] 841 nM

CC(=O)c1ccc(OCC(=O)N2CCCCC2)cc1
inactive: Potency [1] | Potency [2] | Potency [3] | Potency [4] | Potency [5] | Potency [6] | Potency [7] | Potency [13] | Potency [8] | Potency [14] | Potency [9] | Potency [10] | Potency [11] | Potency [12] | Potency [15] | Potency [16]

CC(C(=O)O)c1ccc(C(=O)c2cccs2)cc1 (stereo not drawn)
inactive: Potency [1] | Potency [2] | Potency [3] | Potency [4] | Potency [5] | Potency [6] | Potency [7] | Potency [13] | Potency [14] | Potency [9] | Potency [10] | Potency [11] | Potency [12] | Potency [15] | Potency [16]

c1ccc2sc(SN3CCOCC3)nc2c1
inactive: Potency [1] | Potency [2] | Potency [3] | Potency [4] | Potency [5] | Potency [6] | Potency [7] | Potency [13] | Potency [8] | Potency [14] | Potency [9] | Potency [10] | Potency [11] | Potency [12] | Potency [15] | Potency [16]

O=C(O)Cc1cccc(-c2cc(CCCCCCc3ccc(O[C@H]4O[C@H](CO)[C@@H](O)[C@H](O)[C@@H]4O)c(-c4cccc(CC(=O)O)c4)c3)ccc2O[C@H]2O[C@H](CO)[C@@H](O)[C@H](O)[C@@H]2O)c1
inactive: activity change, negative = cytotoxic [1] 14.4% [at 0.594 µM] | activity change, negative = cytotoxic [2] 1% [at 0.597 µM] | activity change, negative = cytotoxic [3] 18.6% [at 0.597 µM] | activity change, negative = cytotoxic [4] 10.8% [at 0.597 µM] | activity change, negative = cytotoxic [5] -8.23% [at 0.597 µM] | activity change, negative = cytotoxic [6] 12.8% [at 0.745 µM] | activity change, negative = cytotoxic [7] 9.49% [at 0.597 µM] | activity change, negative = cytotoxic [13] 2.96% [at 0.597 µM] | activity change, negative = cytotoxic [8] 9.71% [at 0.597 µM] | activity change, negative = cytotoxic [14] -3.64% [at 0.741 µM] | activity change, negative = cytotoxic [9] 9.16% [at 0.597 µM] | activity change, negative = cytotoxic [10] 15.7% [at 0.745 µM] | activity change, negative = cytotoxic [11] 18.6% [at 0.597 µM] | activity change, negative = cytotoxic [12] 10.4% [at 0.73 µM] | activity change, negative = cytotoxic [15] 16.2% [at 0.597 µM] | activity change, negative = cytotoxic [16] -10.3% [at 0.597 µM]
